Test results as given in paper PMC12136788.
Positions count from the first letter of the chain named. In all, about 24,000 sequences were measured (“enrichment r”: median about 0.99, highest 2% from about 3.7 on). The sample as a whole holds a higher share of the highest values than the screen did.

T1: UNK ZnF1-3 (human, UniProt Q9C0B0 31-174)
T1 sequence: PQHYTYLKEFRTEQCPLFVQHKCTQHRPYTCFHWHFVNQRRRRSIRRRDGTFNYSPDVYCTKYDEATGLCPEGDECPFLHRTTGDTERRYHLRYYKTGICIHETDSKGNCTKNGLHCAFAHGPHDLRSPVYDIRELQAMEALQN

B1: chr7:149068622:149068623:-_ENSMUSG00000025139_ENSMUST00000001950|mus_hu|mus_mus_mus_hu_False|8_28 (ssRNA)
RNA: GGGAGUUCUACAGUCCGACGAUCGUGAGGCCUCUGAGUGUGGCUUGUGGUCUGUCCUGGGUUAGAGUUGUUAAUAUCACGGAACAUACCAUCUAGAACGUUCCAGUCUGCCUGACUACCUUCAUUCGCAAGAGGGCAGAAAUCCAACAGAGGAUUGAGCAUCA
B2: chr5:138634757:138634758:+_ENSMUSG00000036968_ENSMUST00000110934|mus_hu|FALSE|FALSE (ssRNA)
RNA: GGGAGUUCUACAGUCCGACGAUCGUAGACCAAGUAUCUAUCCCACCUAAAUUAUCAGCAACUCCAGGCCAUGACCCAGUGUCCCAUUCUCCUUCACGGUUUGCUGGUGUGUAGCCUCCUGGAUACAGGCAAUGUAUAUAGAUCCAACAGAGGAUUGAGCAUCA
B3: chr17:56552419:56552420:-_ENSMUSG00000013236_ENSMUST00000086828|mus_mus|mus_mus_mus_hu_False|58_88 (ssRNA)
RNA: GGGAGUUCUACAGUCCGACGAUCAAAAAAUACACUAUUUAAAAAAAAAAGAAAAAAACGGGAUACAGUUACACUGACACUAUUAAAAGAAAGCUGGAUUCUGGUCCCAGCCCAGUGUCCCCAGGCUGCAGAGCGGGGAGGAGCCAACAGAGGAUUGAGCAUCA
B4: chr17:56552419:56552420:-_ENSMUSG00000013236_ENSMUST00000086828|mus_mus|mus_mus_mus_hu_False|8_88 (ssRNA)
RNA: GGGAGUUCUACAGUCCGACGAUCAAAAAAUACACUAUUUAAAAAAAAAAGAAAAAAACGGGAUACAGUUACACUGAGAGUUUUAAAAGAAAGCUGGAUUCUGGUCCCAGCCCAGUGUCCCCAGGCUGAGUGCGGAAGAGGAGCCAACAGAGGAUUGAGCAUCA
B5: chr17:56552419:56552420:-_ENSMUSG00000013236_ENSMUST00000086828|mus_mus|mus_mus_mus_hu_False|88_88 (ssRNA)
RNA: B3 RNA with C77G, C79G, A81U
B6: chr17:56552419:56552420:-_ENSMUSG00000013236_ENSMUST00000086828|mus_mus|mus_mus_mus_hu_False|28_88 (ssRNA)
RNA: B3 RNA with C77G, C79G, A81U, C107U, A108U, C112A, G114A, U115A
B7: 30734625_30737523_1216_CDS_ENSG00000101337_ENST00000398022|human|control|control (ssRNA)
RNA: GGGAGUUCUACAGUCCGACGAUCCAGGGAGCUGAGGAUCAUGGGGUACUGGGGGGGCCUGAAGACGUCGCCGUGCACCAACUUCCACCCAGACUCCUCCAUGGUGUCUUCAAUGUCAUCCUCCUUGUUGUAGUUGGCAAUGUCCAACAGAGGAUUGAGCAUCA
B8: chr7:149068622:149068623:-_ENSMUSG00000025139_ENSMUST00000001950|mus_hu|mus_mus_mus_hu_False|68_68 (ssRNA)
RNA: GGGAGUUCUACAGUCCGACGAUCGUGAGGCCUCUGAGUGUGGCUUGUGGUCUGUCCUGGGUUAGAGCUGCUGGUAACACGGAACAUACCAUCUAGAACGUUCCAGUCCCGCCUGACACCUUCAUUCCCAAUGGAGAAGAAAUCCAACAGAGGAUUGAGCAUCA
B9: chr1:93299114:93299115:+_ENSG00000122406_ENST00000370321|hu_hu|motif|central (ssRNA)
RNA: GGGAGUUCUACAGUCCGACGAUCUUGUAUCACCAAGCGUUUCCGAGCAUAAUAAUCAGUUUUACCCUCUCGUCGUCUUCGGAAUUUCACUUGGUAUCUCUUAAAGUAGGCCUUAUUCUUAACAACUUUAACAAACCCCAUCCUCAACAGAGGAUUGAGCAUCA
B10: chr3:32335226:32335227:+_ENSMUSG00000027665_ENSMUST00000108243|mus_mus|motif|central (ssRNA)
RNA: GGGAGUUCUACAGUCCGACGAUCGGCCUCUCUGAACAGUUCAUGUUUGAUGGUGACGAGUGUGGCCUCACGGAGGCAUUCGGAAGUCACUAUCAUUCCAUUGGGGAGUAAACAUUCCACUAGGAUUCGUGGGGGCAUCAAGUGCAACAGAGGAUUGAGCAUCA
B11: chr7:54825262:54825263:-_ENSG00000132432_ENST00000352861|hu_hu|hu_hu_hu_mus_False|48_78 (ssRNA)
RNA: GGGAGUUCUACAGUCCGACGAUCCUGCCGGCUGGGCUCCACAAACUGCAUUACCUGCAUGACUGCCGUUGGAUGGCGGAUUGAGAGUGCCAGGGACCGUAGCUCAGGAGAGAACCGAGCCCAACGGAACCGGAAGCUGGCAACCAACAGAGGAUUGAGCAUCA
B12: 93048056_93048176_2666_3pUTR_ENSMUSG00000020964_ENSMUST00000021347|mouse|control|control (ssRNA)
RNA: GGGAGUUCUACAGUCCGACGAUCCACUGAGAGUUGUCAUUCCGUAUGGCACUGAAACAAACAUUCACUGCAGCUCUGCCGAGAGCCGCGCAUCCCUGAAAAGGAAGGCAGCAGGUUCUAAGCAGCUUCUGGGAUUCAACACGCCAACAGAGGAUUGAGCAUCA
B13: chr17:56552419:56552420:-_ENSMUSG00000013236_ENSMUST00000086828|mus_mus|mus_mus_mus_hu_False|88_98 (ssRNA)
RNA: B3 RNA with U38A, U39A, C77G, C79G, A81U
B14: chrX:165757501:165757502:-_ENSMUSG00000031352_ENSMUST00000112115|mus_mus|FALSE|FALSE (ssRNA)
RNA: GGGAGUUCUACAGUCCGACGAUCAGCAGGAGAAGAUGCUGAGGCACCCAUGGCUGGAAUCACAGGGGUCACUCCCAAUCUAAAAUACCCAGCAAAACGGGAGGCAAGGAGCGGCGAAGGGCAGGAAGCCACCAGUGUUGCCUUCAACAGAGGAUUGAGCAUCA
B15: chr17:56552419:56552420:-_ENSMUSG00000013236_ENSMUST00000086828|mus_mus|mus_mus_mus_hu_False|18_88 (ssRNA)
RNA: GGGAGUUCUACAGUCCGACGAUCAAAAAAUACACUAUUUAAAAAAAAAAGAAAAAAACGGGAUACAGUUACACUGAGAGUUUUAAAAGAAAGCUGGAUUCUGGUCCCAGCCCAGUGGCAGGCAGGGGCAGAGCGGGGAGGAGCCAACAGAGGAUUGAGCAUCA
B16: chr17:56552419:56552420:-_ENSMUSG00000013236_ENSMUST00000086828|mus_mus|mus_mus_mus_hu_False|1_88 (ssRNA)
RNA: B3 RNA with C77G, C79G, A81U, A138C, G139A, C143G
B17: chr17:56552419:56552420:-_ENSMUSG00000013236_ENSMUST00000086828|mus_mus|mus_mus_mus_hu_False|48_88 (ssRNA)
RNA: B3 RNA with C77G, C79G, A81U, G88A, G92A, C93U, U94A, G95A

What follows are binders tested against T1, UNK ZnF1-3 (assay: nsRBNS (natural sequence RNA bind-n-seq); RBNS binding buffer (assumed for nsRBNS): 25 mM Tris pH 7.5, 150 mM KCl, 3 mM MgCl2, 0.01% Triton X-100, 500 ug/ml BSA, 20 U/ml SUPERase-In, 4 C; UNK is unkempt and MSI1 is Musashi-1; names of the RNAs are library labels; protein concentration not given here; high values mean tight binding).
With B1 the binding signal was 0.726 enrichment R.
For B2, the binding signal was 0.757 enrichment R.
In the case of B3, the binding signal is reported as 12.3 enrichment R.
Work on B4 yielded a binding signal of 6.77 enrichment R.
Binder B5 has a binding signal of 7.69 enrichment R.
B6 showed a binding signal of 8.27 enrichment R.
With B7 the binding signal was 0.573 enrichment R.
B8 showed a binding signal of 0.824 enrichment R.
B9 was tested, and the binding signal was 0.572 enrichment R.
Work on B10 yielded a binding signal of 1.05 enrichment R.
B11 showed a binding signal of 1.55 enrichment R.
Binder B12 has a binding signal of 0.952 enrichment R.
B13 gave a binding signal of 16 enrichment R.
In the case of B14, the binding signal is reported as 1.75 enrichment R.
Work on B15 yielded a binding signal of 9.03 enrichment R.
With B16 the binding signal was 7.19 enrichment R.
For B17, the binding signal was 16.3 enrichment R.
